Experimental data from PubChem BioAssay AID602385 (Sanford-Burnham Center for Chemical Genomics, 2012).
Screen size: about 2,300 compounds; about 180 (7.8%) were called active. The sample as a whole holds a higher share of actives than the screen did. Values without a mark were called inactive.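 Rule for the calls: active = average inhibition of at least 30% in the single-concentration confirmation test; inactive = the rest.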

target: DNA (cytosine-5)-methyltransferase 1 (Homo sapiens) (UniProt P26358); assay: inhibition of human DNMT1, hit confirmation – biochemical, molecular beacon, fluorescence, single concentration (AID 602385); details: DNMT1 molecular beacon HinP1I cleavage, at 10 µM, stronger effect = higher value
Sequence (P26358 504-1616 limits assumed): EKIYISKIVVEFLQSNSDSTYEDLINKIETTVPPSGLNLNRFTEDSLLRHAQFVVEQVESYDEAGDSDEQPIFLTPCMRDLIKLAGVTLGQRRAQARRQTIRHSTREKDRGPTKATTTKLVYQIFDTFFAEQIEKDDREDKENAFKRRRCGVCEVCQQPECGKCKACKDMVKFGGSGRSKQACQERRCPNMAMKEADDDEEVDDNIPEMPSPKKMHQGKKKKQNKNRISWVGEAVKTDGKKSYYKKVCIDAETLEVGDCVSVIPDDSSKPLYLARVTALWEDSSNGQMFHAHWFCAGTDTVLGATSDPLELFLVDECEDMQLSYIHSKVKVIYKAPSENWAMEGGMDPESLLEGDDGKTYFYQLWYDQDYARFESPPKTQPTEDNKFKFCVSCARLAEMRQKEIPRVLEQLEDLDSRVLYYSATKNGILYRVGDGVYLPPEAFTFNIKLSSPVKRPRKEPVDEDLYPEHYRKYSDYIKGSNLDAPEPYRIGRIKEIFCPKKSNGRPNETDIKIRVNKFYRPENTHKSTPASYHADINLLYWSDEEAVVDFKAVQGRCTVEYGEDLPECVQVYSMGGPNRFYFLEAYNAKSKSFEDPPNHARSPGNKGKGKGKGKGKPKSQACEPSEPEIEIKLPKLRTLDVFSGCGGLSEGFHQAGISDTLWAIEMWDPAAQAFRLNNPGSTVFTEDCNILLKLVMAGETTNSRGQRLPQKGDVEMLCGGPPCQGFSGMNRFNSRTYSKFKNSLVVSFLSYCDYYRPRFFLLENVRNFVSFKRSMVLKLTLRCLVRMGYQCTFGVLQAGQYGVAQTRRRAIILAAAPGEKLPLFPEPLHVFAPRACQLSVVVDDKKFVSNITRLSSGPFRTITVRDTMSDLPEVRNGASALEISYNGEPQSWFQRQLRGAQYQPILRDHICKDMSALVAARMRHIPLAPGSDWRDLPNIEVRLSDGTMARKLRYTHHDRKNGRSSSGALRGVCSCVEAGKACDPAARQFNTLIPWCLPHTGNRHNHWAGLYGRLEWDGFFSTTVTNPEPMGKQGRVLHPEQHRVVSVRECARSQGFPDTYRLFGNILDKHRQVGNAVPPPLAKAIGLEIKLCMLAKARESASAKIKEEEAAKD

Question: Which inhibition does the source give for `Cc1c(C(=O)O)cccc1-n1c(C)cc(/C=C2\C(=O)NC(=O)N(c3ccc4c(c3)OCO4)C2=O)c1C` here?
Answer: 35.1% (active)

Question: For `O=C1NC(=O)N(Cc2ccco2)C(=O)/C1=C\c1ccc(-c2ccc(F)cc2)o1`, which inhibition is on record?
Answer: 8.93%

Question: For `CC1=C(C(=O)Nc2ccccc2)SCCO1`, which inhibition is on record?
Answer: 6.68%
